The structures appear in SMILES notation. Inconclusive results are not listed. Activity calls are given as the source filed them. Calls follow the shape of the dose curve; as a rule, active = well fitted cell-killing curve with a large enough effect in the repeat runs; inconclusive = weak or mixed curves; inactive = flat fitted curve, though single readings scatter.
% is scaled to controls: 0 for no effect and ±100 for the full control effect; potency is read from the fitted curve at half-maximal effect.

A short description of this experiment: qHTS RealTime-Glo MT Cell Viability Assay in HepG2 cells - 32 hour (AID 1224877). Also: nearly all actives have a fitted effect of over 55% in size. The following applies: RealTime-Glo luminescence; series mostly up to 76.8 µM; activity change, negative = cytotoxic: at the top concentration. The essentials: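 Tox21 10K library screened in qHTS format on HepG2 cells carrying RealTime-Glo reagents. Compounds were added after a 5 h preincubation, and the luminescent signal from continuous culture was measured repeatedly during 40 h treatment.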
Take `CCC(=O)CC(C)CC` (stereo unspecified): the activity change, negative = cytotoxic was -0.929% [at 0.29 µM] (inactive). Same read-out and setting: with `C=C/C=C/C=C/CCCCC` the figure was 7.06% [at 15.8 µM] (inactive); with `Oc1c(Br)cc(Br)c2cccnc12`, -14.5% [at 35.3 µM] (inactive). For `CCCCCCCC/C=C\CCCCCCCC(=O)NCc1ccc(O)c(OC)c1`, the “activity change, negative = cytotoxic” value was -9.23% [at 35.3 µM] (inactive). For `CCCOc1sc(C(=O)N2CCC(c3cc(CN)ccc3F)CC2)c(C)c1Br`, the Potency is 22.5 µM (active). As for `O=S(O)O`, the activity change, negative = cytotoxic was 4.15% [at 15.8 µM] (inactive). Same read-out and setting: with `NCCCCCCNCCCCCCN` the figure was 0.123% (inactive); with `C=CC/C=C/C/C=C/C/C=C/C`, 4.52% (inactive); with `C=CCCCCCCC=C`, -0.0863% (inactive).

With `CCCCN(C)C`, the “activity change, negative = cytotoxic” value is 0.381% (inactive). On to `CC(NCCC(c1ccccc1)c1ccccc1)c1ccccc1` (stereo unspecified), for which the Potency is 23.9 µM (active). Consider `CCCCCCCCCCCCCCCC`, for which the “activity change, negative = cytotoxic” value is 1.03% (inactive). In the case of `CCc1cccc(CC)c1NC(=O)C(=O)O`, the “activity change, negative = cytotoxic” value is 3.59% (inactive). For the compound `O=C1OC(OC(=O)c2cccnc2Nc2cccc(C(F)(F)F)c2)c2ccccc21` (stereo unspecified), the “activity change, negative = cytotoxic” value was -1.53% [at 35.3 µM] (inactive). Take `CN1[C@@H]2CC[C@H]1CC(OC(=O)C(CO)c1ccccc1)C2` (stereo partly specified): the Potency result was “inactive”. For `CC(COC(=O)c1ccccc1)OC(=O)c1ccccc1` (stereo unspecified), the “activity change, negative = cytotoxic” value was -2.38% (inactive). For the compound `CCOC(=O)CN`, the “activity change, negative = cytotoxic” value was -0.914% (inactive). Still for that read-out and setting: with `COC(=O)CC(C)CCC=C(C)C` (stereo unspecified) the figure was -3.6% (inactive); with `CCCCCCCC(=O)OCC`, 10% (inactive). Same read-out and setting: the value for `CCOC(/C=C(\C)CCC=C(C)C)OCC` was -2.35% (inactive); that for `CCC1CCCCC1` was 7.18% (inactive). On to `CCCCCCCCCCCCCCNCCO`, for which the Potency was 10.7 µM (active). The same measure, in the same setting: the value for `O=C1c2c(O)ccc(O)c2C(=O)c2c(NCCNCCO)ccc(NCCNCCO)c21` was 8.49 µM (active); that for `Cc1c(-c2ccc(O)cc2)n(Cc2ccc(OCCN3CCCCCC3)cc2)c2ccc(O)cc12` was 9.52 µM (active). As to `C=CC(C)(CCC=C(C)C)OC(=O)/C=C/c1ccccc1` (stereo unspecified), the “activity change, negative = cytotoxic” value was -10.7% (inactive). Same read-out and setting: with `COc1nccnc1CC(C)C` the figure was -8.56% (inactive). Take `CCCCC(CC)COC(=O)c1ccc(O)cc1` (stereo unspecified): the Potency entry is “inactive”.

With `Cc1c(C(=O)O)cccc1[N+](=O)[O-]`, the “activity change, negative = cytotoxic” value is 0.549% (inactive). On to `Clc1ccccc1CN1CCc2sccc2C1`, for which the “activity change, negative = cytotoxic” value is -2.54% [at 35.3 µM] (inactive).

Consider `Clc1ccc(C(c2ccccc2Cl)C(Cl)Cl)cc1` (stereo unspecified), for which the Potency entry is “inactive”. Take `CCC(C)c1ccccc1` (stereo unspecified): the “activity change, negative = cytotoxic” value is -1.18% (inactive). The same measure, in the same setting: with `CCCCCCCOC(=O)c1ccccc1C(=O)OCCCCCCC` the figure was 2.22% (inactive). Consider `COCC(=O)O[C@]1(CCN(C)CCCc2nc3ccccc3[nH]2)CCc2cc(F)ccc2[C@@H]1C(C)C`, for which the Potency is 13.4 µM (active). In the case of `O[C@@H](c1cc(C(F)(F)F)nc2c(C(F)(F)F)cccc12)[C@H]1CCCCN1`, the Potency was 13.4 µM (active).

For the compound `CC(C)=C1CC[C@@H](C)CC1=O`, the “activity change, negative = cytotoxic” value was -0.0794% (inactive).

For the compound `SCCCCCCCCS`, the “activity change, negative = cytotoxic” value is 0.277% (inactive).

For the origin of these results see PubChem BioAssay (Tox21).
